Molecules are shown by their SMILES. Inconclusive results are not listed. A call without a number means that no potency is given here. Calls of active or inactive are those of the source. The call rests on the fitted dose curve; in most records, active means well fitted cell-killing curve with a large enough effect; inconclusive means small, poorly fitted or top-dose-only effect, or effect the other way; inactive means flat fitted curve, though single readings scatter.

This assay in a line: Compound cytotoxicity measured by an ATP content assay as a counter-screen for lead compounds in human astrocytoma cell line (SNB-19). To be noted: SNB-19 astrocytoma viability, ATP luminescence; series mostly up to 46.1 µM. How it is done:
National Center for Advancing Translational Sciences [NCATS] Johns Hopkins University School of Medicine Florida State University Assay Overview: Many compounds can cause cytotoxicity at high compound concentrations. […] The compound cytotoxicity may also cause side effects or toxicity in human. Thus, the compound cytotoxicity needs to be measured in each cell type and each compound incubation time - same as these in the compound screening assay. The compound cytotoxicity can be measured by cell viability assays such as the ATP content assay. We use an ATP content assay kit for cell viability measurement. It measures ATP content (level) in human astrocytoma cell line (SNB-19) using a luminescence readout that is proportional to viable cell numbers. Decrease in the luminescence signal after the compound treatment indicates reduced cell viability and cell death caused by compound treatment.
Assay Protocol Summary: The medium for SNB-19 cells is composed of RPMI 1640 (ATCC, Cat.# 30-2001), 10% fetal bovine serum (FBS) (GE healthcare Life Sciences, Cat.# SH30071.03), and 1% Pen/Strep (Gibco, Cat.# 15140-122). The ATP content assay kit (PerkinElmer, Cat.# 6016731) was used to determine cell viability. The reagent was reconstituted and prepared as described by the manufacturer. Cells were seeded in 384- or 1536-well assay plates and cultured at 37 C with 5% CO2 for 16 to 20 hours. The typical cell seeding density in the 1536-well plate assay is 250 cells/well in 3ul medium for SNB-19 cells in tissue culture treated plates. Compounds were added to cells and incubated for a specific time such as 6, 24, or 72 hours before addition of the reagent mixture of the ATP content assay kit at 1:1 ratio. After incubation at room temperature for 10 minutes, the luminescence intensity in assay plates was measured using a ViewLux plate reader (PerkinElmer). […] The percentage inhibitions of the decreased cell viability by small molecules were then calculated that indicate compound cytotoxicity.
For orientation: A counterscreen serves to expose hits that act by an unwanted route or on another target.
For the compound `COc1ccc(C=CC(=O)Nc2ccccc2C(=O)O)cc1OC`, the Potency result was “inactive”.
On to `CCN1CCC(n2cc(CNc3cc(Cl)c4ncc(C#N)c(Nc5ccc(F)c(Cl)c5)c4c3)nn2)CC1`, for which the Potency result was “inactive”.
The entry for `Cc1nc(N)sc1-c1ccnc(Nc2ccc(N3CCOCC3)cc2)n1` is “inactive”; for `CCCCCCCCCCCC(=O)[O][Sn]([CH2]CCC)([CH2]CCC)[O]C(=O)CCCCCCCCCCC` it is “inactive”; for `O=C(Nc1ncc([N+](=O)[O-])s1)c1cccs1` it is “inactive”.
In the case of `COc1cc(NC(C)CCCN)c2ncccc2c1` (stereo not given), the Potency result is “inactive”.
As for `CCN1/C(=C/C=C/c2sc3ccccc3[n+]2CC)Sc2ccccc21`, the Potency entry was “inactive”.
For `O=C1c2ccccc2-[n+]2ccc3c([nH]c4ccccc43)c21`, the Potency is 4.35 µM (active).
As for `[O-][n+]1ccccc1SSc1cccc[n+]1[O-]`, the Potency is 0.708 µM (active).
Consider `CCC(C)SSc1ncc[nH]1` (stereo not given), for which the Potency entry is “inactive”.
Regarding `CCOCCOC(=O)/C=C/c1ccc(OC)cc1`, the Potency entry is “inactive”.
The figure for `O=C(O)c1cccc(-c2noc(-c3ccccc3F)n2)c1` is 5.48 µM (active); for `CNC1[C@H](O)C(O[C@@H]2C(O)C(O[C@H]3O[C@H]([C@@H](C)NC)CC[C@H]3N)[C@@H](N)C[C@H]2N)OC[C@]1(C)O` (stereo not given in full) it is “inactive”.
The value for `CC(=O)Oc1cccc2c1C(=O)c1c(OC(C)=O)cc(C(=O)O)cc1C2=O` was “inactive”.
As to `Cc1c(NC(=O)c2ccc(C(C)(C)C)cc2)cccc1-c1cn(C)c(=O)c(Nc2ccc(C(=O)N3CCOCC3)cc2)n1`, the Potency result was “inactive”.
Turning to `CCCCCCCC/C=C/C(=O)O`, the Potency entry was “inactive”.
Regarding `CN1CC(=O)N/C1=N/C(=O)Nc1cccc(Cl)c1`, the Potency result was “inactive”.
The entry for `O=C(OCc1ccccc1)c1ccc(O)cc1` is “inactive”.
`CCCC(=O)OC[C@@H](OC(=O)CCC)[C@@H](OC(=O)CCC)[C@H](Cn1c2nc(=O)[nH]c(=O)c-2nc2cc(C)c(C)cc21)OC(=O)CCC`: the Potency result is “inactive”.
In the case of `O=C(Nc1cc2cc[nH]c2cn1)c1ccccc1`, the Potency was 0.388 µM (active).
Take `O=C1c2ccccc2C(=O)c2c(NCCc3ccc(O)cc3)ccc(NCCc3ccc(O)cc3)c21`: the Potency result is “inactive”.
With `CN1CCN(c2cc3c(nn2)Oc2ccccc2N3C)CC1`, the Potency result was “inactive”.
Take `Clc1ccccc1-c1nc(-c2ccncc2)no1`: the Potency result was “inactive”.
The entry for `O=S(=O)(O)CCSSCCS(=O)(=O)O` is “inactive”; for `O=C(O)Cc1ccc(-c2ccccc2)cc1` it is “inactive”; for `O=c1cc(-c2ccccc2)oc2cc(O)c(O)c(O)c12` it is “inactive”.
On to `Nc1ncnc2c1ncn2[C@@H]1O[C@@H](CO)[C@H](O)[C@H]1O`, for which the Potency entry is “inactive”.
The value for `Cc1csc(NC(=O)c2sc3nc4c(c(C(F)(F)F)c3c2N)CCC4)n1` was 4.35 µM (active).
As to `CC(O)=C(C#N)C(=O)Nc1ccc(C(F)(F)F)cc1`, the Potency was 8.69 µM (active).
The entry for `Cc1ccc(O)c(-n2nc3ccccc3n2)c1` is “inactive”.
The entry for `CN(C)c1cc(NC(=O)CNC(C)(C)C)c(O)c2c1C[C@@H]1C[C@H]3[C@H](N(C)C)C(=O)C(C(N)=O)=C(O)[C@@]3(O)C(=O)C1=C2O` is “inactive”; for `CC(C)(C)OC(=O)CN(Cc1ccc(Cl)cc1)Cc1ccc([N+](=O)[O-])s1` it is “inactive”; for `COc1ccc(-c2cc(=S)ss2)cc1` it is “inactive”.
For the compound `Nc1nc2ccc([N+](=O)[O-])cc2s1`, the Potency entry is “inactive”.
Turning to `O=C1c2ccccc2C(=O)c2c1ccc(O)c2O`, the Potency result is “inactive”.
The entry for `CC[C@@]1(O)C[C@H](O[C@H]2C[C@H](N(C)C)[C@H](O[C@H]3C[C@H](O)[C@H](O[C@H]4CCC(=O)[C@H](C)O4)[C@H](C)O3)[C@H](C)O2)c2c(cc3c(c2O)C(=O)c2c(O)cccc2C3=O)[C@@H]1C(=O)OC` is “inactive”.
`C[C@@H]1CCN(C(=O)CC#N)C[C@H]1N(C)c1ncnc2[nH]ccc12`: the Potency entry was “inactive”.
The entry for `Cc1c(N)c(=O)n(-c2ccccc2)n1C` is “inactive”; for `CC(C(=O)O)c1ccc(-c2ccccc2)c(F)c1` (stereo not given) it is “inactive”; for `CN(C)CCCSc1ccccc1NC(=O)/C=C/c1ccccc1` it is “inactive”.

Values taken from PubChem BioAssay AID1224862 (National Center for Advancing Translational Sciences (NCATS), 2016).
